Experimental data taken from ChEMBL document CHEMBL4513216, “Probing the Open Global Health Chemical Diversity Library for Multistage-Active Starting Points for Next-Generation Antimalarials” (ACS Infect Dis, 2020).
In all, about 65,000 compounds went through this assay and about 2,100 (3.2%) showed an effect of 50% or more. The median lay at about -52%. Only a selection was taken, and strong results are over-represented in it overall.

These compounds were tested on Plasmodium falciparum (assay: Screen against P. falciparum Asexual Blood Stage (ABS), at 5uM). Details: tested at 5 uM.
Format: functional, Dd2
With Oc1ccc2oc3c(c2c1CN1CCOCC1)CCCC3 the INHIBITION was 19.1%. In the case of O=S(=O)(c1ccccc1)N1CCC2(CCCN2Cc2cccnc2)C1 (stereo unspecified), the INHIBITION is reported as -12%. COc1cc(CNCc2ccc(NC(=O)NC(C)C)cc2)cc(OC)c1 was tested, and the INHIBITION was -65.3%. Compound CN(C)C(=O)C1CCCN(C(=O)c2ccccc2-n2cc(CN)cn2)C1 (stereo unspecified) has an INHIBITION of 25.8%. CCCn1ncc(CN2C[C@@H]3CCCN3C[C@H]2Cc2ccccc2)c1C was tested, and the INHIBITION was 57.8%. Compound CN1C[C@H](c2ccccc2)[C@H]2CN(C(=O)Cc3cccc(O)c3)CC[C@H]21 has an INHIBITION of 48.1%. Cc1csc2c(N3CCC(NCCCc4ccncc4)CC3)ncnc12 was tested, and the INHIBITION was 64.6%. CNS(=O)(=O)c1cccc(C(C)NCc2ccccc2)c1 (stereo unspecified) was tested, and the INHIBITION was 59.4%. Work on Cc1ccc2c(c1)OCCCC2NC1CCN(C)CC1 (stereo unspecified) yielded an INHIBITION of 50.3%. With Cn1cc(CNCC(c2ccc(Cl)cc2)n2cccn2)cn1 (stereo unspecified) the INHIBITION was 18.1%. Cc1cccc(N2CC[C@H]3CO[C@H](CN(C)Cc4ccco4)[C@H]3C2)n1 was tested, and the INHIBITION was 50.7%. In the case of COc1ccccc1-c1ncc(CN2CCCC(CCC(N)=O)C2)s1 (stereo unspecified), the INHIBITION is reported as -43.7%. In the case of CCc1[nH]c2c(CNC(=O)C3CCCN(C)C3)cc(C)cc2c1C (stereo unspecified), the INHIBITION is reported as 0.72%. CCOc1nc2cnccc2n(CC(=O)NCc2ccc(C)cc2)c1=O showed an INHIBITION of -10.3%. Compound CCN(Cc1cccc(Cl)c1)Cc1ncc(C(C)(C)C)o1 has an INHIBITION of -14.1%. Cc1ccsc1C(=O)NCc1ccnc(C2CCCOC2)n1 (stereo unspecified) showed an INHIBITION of -57.8%. Cc1cc(-c2cccnc2)nc(C2CCCN2S(C)(=O)=O)n1 (stereo unspecified) gave an INHIBITION of -29.8%. For CCc1cc(N2CCS(=O)(=O)CC2)n2nc(C)c(C)c2n1, the INHIBITION was -16.5%. Fc1ccc(NC2CCCN(Cc3ccncc3)C2)cc1 (stereo unspecified) showed an INHIBITION of -65.4%. CN(C)c1ccccc1CN1CCCCC1CNS(C)(=O)=O (stereo unspecified) showed an INHIBITION of 60.5%. For Cc1n[nH]c(NC(=O)c2ccc(COCC(F)(F)F)cc2)c1C, the INHIBITION was -94.3%. CN1CCN(c2cc(Sc3cccs3)nc(N)n2)CC1CCO (stereo unspecified) gave an INHIBITION of -77.1%. In the case of Nc1ccnc(-c2cc(NC3CCNCC3)nc3[nH]ccc23)c1, the INHIBITION is reported as -29.8%. Work on CCOC(=O)[C@H]1[C@@H](O)C(=O)N(C)C12CCN(C(=O)c1ccccc1)CC2 yielded an INHIBITION of -32.3%. COc1cc(CNc2cnn(C)c2)cc2c1OCCO2 was tested, and the INHIBITION was -181%. OC(CNCCn1cccn1)c1cccc(F)c1 (stereo unspecified) showed an INHIBITION of -25.4%. COC(=O)c1sc2cccc(F)c2c1CNC(=O)C1CCOC1 (stereo unspecified) showed an INHIBITION of -5.44%. Compound NC(=O)N1CCC2(CC1)CN(c1ccsc1)C(=O)CO2 has an INHIBITION of -60.1%. For O=C1Nc2ccccc2CN(CC=Cc2ccccc2)C12CCNC2 (stereo unspecified), the INHIBITION was 60.2%. With NC(=O)C1CCCN1Cc1cccc(NC(=O)c2cc(Cl)cc(Cl)c2)c1 (stereo unspecified) the INHIBITION was -51%. CCC[C@@H]1CN(S(=O)(=O)c2ccc(C)c(F)c2)C[C@H]1N(C)C gave an INHIBITION of 39.9%. COCCn1c2c(ccc1=O)CC(NCc1cnn(C)c1)CC2 (stereo unspecified) was tested, and the INHIBITION was -23.6%. For c1ccc(-c2cnn3cc(CN4CCC5(CCO5)CC4)cnc23)cc1, the INHIBITION was -302%. Cc1nccn1CCC1CCCCN1Cc1ccncc1 (stereo unspecified) was tested, and the INHIBITION was -88.5%. c1ccc(OCc2ccncc2)c(CNC2CCc3ncnn3C2)c1 (stereo unspecified) showed an INHIBITION of -32.4%. COc1ccc(CC2(CO)CCN(c3cc(C(N)=O)ccn3)CC2)cc1 showed an INHIBITION of -129%. c1ccc(CC2CCN(Cc3ccnc(-c4cccnc4)n3)CC2)cc1 showed an INHIBITION of -20%. Work on Cc1cc(N(Cc2ccccn2)C2CC2)n2nc(C(F)(F)F)nc2n1 yielded an INHIBITION of -61.2%. CCOCCC(=O)Nc1ccnn1-c1ccc(Cl)cc1 gave an INHIBITION of -23.8%. For c1csc(CN2CC3(CCN(Cc4ccsc4)C3)C2)n1, the INHIBITION was -42.4%. Compound Cc1ccc(C(=O)N2CCC(O)(CN3CCc4ccccc4C3)C2)s1 (stereo unspecified) has an INHIBITION of -64.4%. CN(CC1CC1)c1ccc2ccc(C(=O)NCCc3ccccc3)cn12 was tested, and the INHIBITION was -46.3%. Nc1cc(-c2c[nH]nc2C2CCCCN2C(=O)C2CCCC2)ccn1 (stereo unspecified) showed an INHIBITION of -12.7%. c1ccc2c(NC3CCc4ncnn4C3)ncnc2c1 (stereo unspecified) gave an INHIBITION of -38%. Work on COc1cc(N2CCC3(CC2)CN(CCO)c2ccccc23)ncn1 yielded an INHIBITION of 47.1%. For O=C(CO)N1CCC(c2cncc(-c3cccc(Cl)c3)n2)CC1, the INHIBITION was -122%. Work on O=C(c1ccncc1)N1CC2(CCNCC2)c2cc(Cl)ccc21 yielded an INHIBITION of 60%. With Cc1ccc(-c2nc(CSCCC(=O)NC(N)=O)co2)c(C)c1 the INHIBITION was -115%. CCn1ccnc1CN1CCCN(C(=O)c2ccnc(C)n2)CC1 gave an INHIBITION of -61.7%. Work on CCn1cc(CN2CCN(Cc3cccc(OC)c3)C(=O)C2)cc1C#N yielded an INHIBITION of 47.9%. Cc1nc(-n2nc(-c3cccs3)cc2N)[nH]c(=O)c1C was tested, and the INHIBITION was -26.1%. CCN1CCN(CC(C)(O)c2cccc(C(F)(F)F)c2)CC1 (stereo unspecified) was tested, and the INHIBITION was 61.4%. Cc1cnn(CCNCc2c(C)nn(Cc3ccccc3)c2C)c1 was tested, and the INHIBITION was 34.2%. For Cc1cc(C)c(Cn2cncn2)cc1CN1CC[C@@H]2CC[C@H](C1)N2, the INHIBITION was 13.3%. COc1ccc(-c2cc(CN)ccc2F)c(OC)c1OC was tested, and the INHIBITION was 13.4%. Cc1nc(COC[C@H]2CCC[C@]23CN(CC2CC2)CCO3)cs1 gave an INHIBITION of 32.7%.
